Screening data: PubChem BioAssay, Johns Hopkins Ion Channel Center
KCNQ2 enhance – potentiators of rat KCNQ2 potassium channel | Potassium voltage-gated channel subfamily KQT member 2 (Rattus norvegicus), O88943 | CHO-K1 KCNQ2, FluxOR thallium flux fluorescence; active compounds read high | B-score at 10 µM | 310,000 compounds, 0.54% hits | AID 2239, 2010;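 active means fluorescence ratio B-score at least 3 SD of library B-scores, with initial fluorescence B-score within 3 of them, cut at about 5.3 in these data; same plate scores as AID 2156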;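 further: B-score of peak minus minimum over baseline fluorescence ratio after K+ and Tl+ stimulus; positive B-score means potentiation of KCNQ2 with more thallium influx and brighter signal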
KCNQ2 block – rat KCNQ2 potassium channel inhibitors, primary screen, cell-based, CHO-K1, FluxOR thallium flux, B-score; B-score at 10 µM; 310,000 compounds, 1.1% hits; 20 min; active compounds read low;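 active means fluorescence ratio B-score at most minus 3 library SDs, with starting brightness B-score within 2 library SDs, cut at about -5.5 in these data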
Kir21 confirm – mouse Kir2.1 channel blockers, retest, confirmation, cell-based, FluxOR thallium flux, duplicate; shares compounds with KCNQ2 enhance; Kir2.1-expressing cells, FluxOR thallium flux fluorescence; active compounds read low; Tl flux remaining, % of negative control (active compounds read low), % at 10 µM; 2,300 compounds, 41% hits;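 active means Primary-screen hit whose thallium flux fell at least 3 control SD below untreated wells in both duplicates, with normal baseline fluorescence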;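 further: 0% = blank wells without stimulus and 100% = stimulated no-compound controls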
HEK293 Tl flux – counter-screen for Kir2.1 inhibitors: effect in parental HEK293 cells | shares compounds with KCNQ2 enhance | FluxOR thallium flux fluorescence; 0% = unstimulated blank wells | FluxOR signal as % of negative control (100 = no effect), % at 10 µM | 2,300 compounds, 19% hits | AID 2105;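 active means dye signal at least 3 control SD above or below untreated wells in both duplicates, raw fluorescence within 3, either direction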;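 further: percent is based on the flux ratio of peak minus minimum fluorescence over baseline F0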
CHO-K1 ctr – nonspecific thallium flux increase in parental CHO-K1, confirmation, counter-screen for KCNQ2 potentiator project, cell-based, FluxOR thallium flux, duplicate; shares compounds with KCNQ2 enhance; parental CHO-K1 cells, FluxOR thallium flux fluorescence; zero = vehicle mean+3SD, 100% = vehicle-minus-blank window; activity increase over 3SD of controls, % at 10 µM; 1,200 compounds, 43% hits; AID 2282, 2010;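 active means signal rise of at least 3 SD above the untreated control mean, in both duplicate wells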;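 further: counter screen of KCNQ2 potentiator hits so any rise reflects channel-independent effects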
KCNQ1 pot spec – human KCNQ1 channel potentiation off-target, confirmation, selectivity assay for KCNQ2 potentiator project, cell-based, CHO, FluxOR thallium flux. CHO KCNQ1 stable, FluxOR thallium flux fluorescence; beyond 3SD, as % of vehicle-control signal. activation over 3SD threshold, % at 10 µM. shares compounds with KCNQ2 enhance. 1,200 compounds, 28% hits. AID 2283, 2010;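 active means fluorescence ratio rise of at least 3 SD of vehicle wells above their mean, in both replicate wells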;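 further: 0% = vehicle mean plus 3 SD and 100% = vehicle minus unstimulated blank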
KCNQ2 pot conf – rat KCNQ2 channel potentiators, confirmation, cell-based, CHO, FluxOR thallium flux, duplicate; CHO-KCNQ2 cells, FluxOR thallium flux fluorescence; 1,200 compounds, 68% hits; shares compounds with KCNQ2 enhance; potentiation, less the hit threshold, % at 10 µM;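 active means fluorescence ratio rising 3 SD or more over the vehicle control mean in both replicates, plus primary screen hit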;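 further: peak minus minimum thallium fluorescence divided by baseline after K/Tl stimulus; 0% = vehicle mean plus 3 SD and 100% = vehicle minus unstimulated blank difference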
Kir2-1 sel – mouse Kir2.1 channel activation off-target, confirmation, selectivity assay for KCNQ2 potentiator project, cell-based, HEK293, FluxOR thallium flux | activity over 3SD threshold, % at 10 µM | AID 2345, 2010 | 1,200 compounds, 2% hits | shares compounds with KCNQ2 enhance | HEK293 Kir2.1, FluxOR thallium flux fluorescence;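 active means fluorescence ratio rise of at least 3 SD above the vehicle-control mean, seen in both replicates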;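 further: 0% = vehicle mean plus 3 SD and 100% = vehicle minus no-stimulus blank window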
KCNQ2 W236L pot – potentiators of retigabine-insensitive KCNQ2 W236L, mechanism study for KCNQ2 potentiator project, cell-based, rat KCNQ2 W236L, CHO, automated patch clamp; shares compounds with KCNQ2 enhance; automated patch clamp current; AID 2558, 2010; current increase over 3SD of negative controls (%), active compounds read high, % at 25 µM; 940 compounds, 10% hits;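 active means current increase at least 3 SD of the untreated controls above them in both duplicate recordings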
* = called active by the depositor; i = inactive; / = not tested or not shown. Most compounds without a hit are left out; they make up all but 1.6% or so of the library.

SMILES	KCNQ2 enhance	KCNQ2 block	Kir21 confirm	HEK293 Tl flux	others
O=C1CCCN1CC#CCN1CCCC1	/	i	/	/
COC(=O)C1=C(c2cc3ccccc3s2)C[C@@H]2CC[C@H]1N2C(=O)NC1CCCCC1	/	i	/	/
Cc1cccc(C)c1NC(=O)CN(C)CC(=O)Nc1ccc(C#N)c(Cl)c1	/	i	/	/
Cc1ccc(-n2c(/C=C/c3ccc4c(c3)OCO4)nc3ccccc3c2=O)cc1	-5.65	-5.65*	/	/
CNCC(O)c1cccc(OC(=O)c2ccccc2C)c1 (configuration not stated)	0.15	i	/	/
C[n+]1c(-c2ccccc2)cc(CCCCc2cc(-c3ccccc3)[n+](C)c(-c3ccccc3)c2)cc1-c1ccccc1	/	i	/	/
COc1ccc(-c2cc(-c3ccccc3)[n+](C)c(-c3ccccc3)c2)cc1	/	i	/	/
CCOP(=O)(OCC)Oc1cc(C)c(N(C)C)c(C)c1	/	i	/	/
CN1CC(C#N)C2(O)c3ccccc3CCC2C1 (configuration not stated)	/	i	/	/
COC(=O)N(c1ccccc1)P(=O)(Oc1ccccc1)Oc1ccccc1	/	i	/	/
CCCC1(CCC)C(=O)NC(=Nc2ccccc2)NC1=O	1.27	i	/	/
COc1ccc(/C=N\N=C(N)N)cc1	1.1	i	/	/
COc1ccc(C(=O)O/N=C(/C(N)=O)P(=O)(OC(C)C)OC(C)C)cc1	6.44*	i	i	i	CHO-K1 ctr=-6.6;KCNQ1 pot spec=4.2*;KCNQ2 pot conf=27.2*;Kir2-1 sel=-50.9;KCNQ2 W236L pot=i
CCN(CC)c1ccc(CC2C(=O)N(C)C(=O)N(C)C2=O)cc1	/	i	/	/
CN[C@@H]1C[C@@H](c2ccc(Cl)c(Cl)c2)c2ccccc21	/	i	27.5%*	i
CSc1ccc(CN2CCN(C(=O)Cc3ccccc3)CC2)cc1	0.4	i	/	/
CC(CN(C)C1CCN(C)CC1)c1ccccc1 (configuration not stated)	/	i	/	/
CCOP(=O)(/C=C(\Cl)c1ccccc1)C(O)c1ccc(F)cc1 (configuration not stated)	/	i	/	/
Cc1cc(C=O)c(C)n1C1CC1	0.62	i	/	/
CNC(=S)N1CCN(CCN=Cc2c(O)n(-c3ccc(C)cc3)c(=S)[nH]c2=O)CC1	1.71	i	/	/
CC(NCc1ccc(Cl)c(Cl)c1)C(O)c1ccccc1 (configuration not stated)	/	i	/	/
Cc1cc(C)n(CCOC(=O)C2C(C=C(Cl)Cl)C2(C)C)n1 (configuration not stated)	/	i	43.0%*	i
COc1cc2c(cc1O)CC1c3c(cc(O)c(OC)c3-2)CCN1C (configuration not stated)	/	i	/	/
Cc1ccc(C(=O)N[C@@H](C)CN2C3=NC[C@@H](Cc4ccccc4)N3C[C@H]2Cc2ccc(O)cc2)cc1Br	/	i	49.0%*	i
